From PubChem BioAssay
Only a selection was taken, and hits are over-represented in it overall.
Tgondii IFNg – blocks Toxoplasma gondii growth in the presence of IFN-gamma; AID 1259416; activity change, negative = inhibition, % (concentration not given with the values); 69,000 compounds, 3.8% hits; Toxoplasma gondii growth in IFN-gamma-treated host cells; hits give low values; in the data active = activity change below about -70%, passing the limit was not always enough;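 also: host cells are HeLa cells infected with Toxoplasma gondii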
Of the large screens only hits and unclear results are named; the others gave an inactive call.

CN1C(=O)CCCC12CCCN(C(=O)c1cccc3cccnc13)C2 (centres undefined)	none
COC(=O)[C@@]1(C)CCC[C@]2(C)c3ccc(O)c(C(C)C)c3CCC12 (some centres undefined)	Tgondii IFNg -76
CCCc1nc(NCc2nnnn2-c2ccccc2)c2cnn(C)c2n1	none
COc1ccc(C(=O)N2CCC3(CC2)Nc2ccccc2-n2cccc23)cc1	none
Cn1nnnc1SCC(=O)N=C1NC(=O)CS1	none
CC(C)NC(=O)N1CC[C@H]2[C@@H]1c1cc(C#Cc3ccccc3)ccc1N(C)[C@H]2CO	none
Cc1ccccc1NC(=O)c1nnn(Cc2nc(-c3ccc(Cl)cc3)oc2C)c1C	none
Cc1oc(-c2ccc(F)cc2)nc1CN(C)Cc1cccc(C(F)(F)F)c1	none
Cc1cccc(-c2nnc(-c3nc(NCc4ccc(N(C)C)cc4)c4ccccc4n3)o2)c1	none
CC(C)NC(=O)N1CC[C@@H]2[C@@H](CO)N(C)c3ccc(-c4ccc(F)cc4)cc3[C@@H]21	Tgondii IFNg -79
Cc1cccc(-c2nc3cnccn3c2NCCC(=O)N2CCC(C)CC2)c1	none
COc1ccc(-c2cccc(Cl)c2Cl)nn1	none
CCn1ccnc1-c1c(-c2ccccc2)ncn1CCN1CCOC1=O	none
Oc1ccc(Cl)c2cccnc12	none
COc1ccc(-n2cccn2)c(CN(C)Cc2noc(C)n2)c1	none
FC(F)(F)c1nc2ccc(Oc3ccc4nc(C(F)(F)F)[nH]c4c3)cc2[nH]1	none
CCOC(=O)c1nn(CCCc2ccccc2)c2c1CN(Cc1nc3ccccc3[nH]1)CC2	none
O=C(NC(=S)N1CCCCCC1)c1ccco1	none
O=C(c1ccncc1)N1CCCC(c2nc(-c3cccnc3)no2)C1 (centres undefined)	none
CCCNc1nc(-c2ccccc2Cl)nc2ccccc12	none
Cc1cccc(-c2nc(Cn3nnc(C(=O)NCc4ccc(F)c(Cl)c4)c3C)c(C)o2)c1	Tgondii IFNg -93
CCCN(Cc1nccn1C)c1nc(CCN)nc2ccccc12	none
Cc1ccc(NC(=O)Nc2ccc(-c3nc(-c4ccccc4)co3)cc2)cc1	none
CSc1cccc(NC(=O)CN2CCC3(CC2)N=C(c2ccc(Cl)cc2)C(=O)N3)c1	none
CC(CNC(=O)c1cc(=O)c2ccccc2[nH]1)Oc1cccnc1 (centres undefined)	none
Cc1ccc(C2(O)CCN(C(=O)C(=O)c3ccco3)CC2)nc1	none
Cc1ccc(C(=O)Cn2c(=O)n(C(C)C)c3nc(-c4ccc(F)cc4)nc(C(N)=O)c32)cc1	none
Cc1ccc(NC(=O)CN2C(=O)CCc3cc(S(=O)(=O)N4CCC(C)CC4)ccc32)cc1Cl	Tgondii IFNg -102.6
Fc1cccc(NC(=S)Nc2ccc3ccccc3c2)c1	Tgondii IFNg -88
COc1ccc2c(c1)CCC1C2CC[C@@]2(C)C1CC[C@@H]2O (some centres undefined)	none
Cc1cc(N2CCCN(Cc3nc(C)n4ccccc34)CC2)ccn1	none
CCc1nc(CN2CCN3CCN(C)CC3C2)c(C)[nH]1 (centres undefined)	none
Cc1nc(=O)[nH]c(C)c1CCC(=O)N1CCc2c(ncnc2N(C)C)C1	none
O=C(c1cc(-c2ccn(C3CCCC3)n2)n2ccccc12)N1CCCC(O)C1 (centres undefined)	none
CCc1ccc(-c2noc(-c3c(O)c4cc(F)ccc4n(C)c3=O)n2)cc1	none
c1ccc(-c2ccccn2)nc1	none
CC(C)[C@H](C(=O)Nc1ccc(C(=O)NO)cc1)c1ccccc1	Tgondii IFNg -83
CCc1nc(C)ccc1OCC(=O)N1Cc2cnc(CC(C)C)nc2C1	none
COCC(=O)N1CCC2C1CCC(=O)N2c1cnn(C)c1 (centres undefined)	none
O=C(c1ccco1)N1CCC2(CC1)C(=O)NCCN2CC1CC1	none
CC1(CNC(=O)C2CC(=O)N(C3CCCCC3)C2)COC1 (centres undefined)	none
O=C(Nc1ccc(F)cc1)N1C[C@@H]2C[C@H](C(=O)N3CCOCC3)[C@@H](C1)O2	none
CCn1c(CC2CCN(CCc3ccccc3)CC2)n[nH]c1=O	none
CN(C)C(=O)N1CCO[C@@H]2[C@H]1CC[C@H]2OCC1CCOCC1	Tgondii IFNg -72.5
O=C(CN1CCC(O)(Cn2ncc3ccccc32)CC1)c1cccn1-c1ccccc1F	none
CC(=O)OC1CCC2C3CCc4cc(O)ccc4C3CCC12C (centres undefined)	none
COc1cccc(N2CC3(CCN(c4nccs4)C3)CC2=O)c1 (centres undefined)	none
Cc1nc(C(C)C)sc1C(=O)NCCS(=O)(=O)N(C)C	none
CCCS(=O)(=O)N1CCO[C@H]2[C@@H](Oc3ccccn3)CC[C@H]21	none
Cc1ccc(F)cc1-n1c(Cc2c(C)n[nH]c2C)n[nH]c1=O	none
Cc1ccc(CN2CCC(CNC(=O)C(C)n3c4ccccc4c4cnn(C)c(=O)c43)C2)cc1 (centres undefined)	Tgondii IFNg -104
CCCc1nc(NCc2cc(-c3ccccc3)n[nH]2)c2cnn(C)c2n1	Tgondii IFNg -83
CSc1nccc(-c2ccc(O)cc2)n1	Tgondii IFNg -78
